This passage reports growth inhibition results from the supplement of paper PMC5641865, “A screen for kinase inhibitors identifies antimicrobial imidazopyridine aminofurazans as specific inhibitors of the Listeria monocytogenes PASTA kinase PrkA” (The Journal of Biological Chemistry, 2017).

± gives the standard deviation of the averaged measurements.
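Also: End-point A600 read in BHI broth at 37 °C with 2% DMSO, inhibition computed as (1 − OD with compound plus ceftriaxone ÷ OD with ceftriaxone only) × 100.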

The test system of the test is Listeria monocytogenes 10403S. In words: growth inhibition relative to ceftriaxone-alone control; higher = stronger potentiation of ceftriaxone growth inhibition. The following applies: 10 µM; ceftriaxone 1 ug/ml; 12 h.
As for `C=CC(=O)Nc1cccc(Sc2nc(Nc3ccc(N4CCN(C)CC4)cc3)ncc2Cl)c1`, the growth inhibition came to 94.1 ± 1.1%. In the case of `COc1ccc(-c2cc3c(N)ncnc3o2)cc1`, the growth inhibition was -3.61 ± 1.9%. As for `CNC(=O)c1cc(COc2nnc(Nc3ccc(Cl)cc3)c3ccoc23)ccn1` [Telatinib (BAY 57-9352)], the figure is 22.8 ± 32%; as for `CS(=O)(=O)CCNCc1nc(-c2ccc3ncnc(Nc4ccc(F)c(Cl)c4)c3c2)cs1`, 1.67 ± 6.4%; as for `CC(C)(C)Cn1c(N)nc2ccc(-c3[nH]c(C(C)(C)C)nc3-c3ccc(F)cc3)nc21`, 97.5 ± 1.3%. As for `C/C(Nc1ccc(S(N)(=O)=O)cc1)=C1/C(=O)Nc2ccccc21`, the figure is -3.55 ± 0.8%; as for `Nc1cccc(-c2cc3c(Oc4cccc(O)c4)ncnc3[nH]2)c1`, -3.72 ± 8.2%; as for `Fc1ccc(-c2c(-c3ccncc3)nc3n2CCS3)cc1`, -6.65 ± 12%. Turning to `CN(C)C/C=C/C(=O)Nc1cc2c(Nc3ccc(F)c(Cl)c3)ncnc2cc1O[C@H]1CCOC1` [Afatinib (BIBW2992)], the growth inhibition amounted to 45.41 ± 0.44%.

As for `C[S+]([O-])c1ccc(-c2nc(-c3ccc(F)cc3)c(-c3ccncc3)[nH]2)cc1` (stereo not drawn), the growth inhibition was 28.4 ± 26%. In the case of `Cc1ccc(C(=O)NC2CCCCC2)cc1-c1ccc(C(=O)NCC2CC2)cc1` it was -1.78 ± 6.1%; in that of `O=C(Nc1cccc(Cl)c1)Nc1ncc(CCNc2ncnc3ccsc23)s1`, 94.4 ± 2%.

With `CS(=O)(=O)Nc1cccc(-c2ccc3c(NC(=O)C4CC4)n[nH]c3c2)c1`, the growth inhibition was -6.98 ± 15%.

On to `CCn1cc(-c2ccnc3[nH]c(-c4cccc(CN(C)C)c4)cc23)c(-c2ccc(NC(=O)N(C)C)cc2)n1`, for which the growth inhibition came to 26.7 ± 18%. As to `CS(=O)(=O)N1CCN(Cc2cc3nc(-c4cccc5[nH]ncc45)nc(N4CCOCC4)c3s2)CC1`, the growth inhibition came to 25.2 ± 21%. In the case of `CCN1CCC(CC(=O)Nc2n[nH]c3nc(-c4cccs4)c(Br)cc23)CC1` it was 7.98 ± 1.7%; in that of `CCN(CC)CCCCNc1ncc2cc(-c3cc(OC)cc(OC)c3)c(NC(=O)NC(C)(C)C)nc2n1`, 23.2 ± 6.8%.

As for `COc1cc2ncnc(Nc3ccc(F)c(Cl)c3)c2cc1NC(=O)/C=C/CN1CCCCC1`, the growth inhibition was 60 ± 55%. `[O-][S+]1CCN(Cc2ccc(-c3ccc4ncnc(Nc5ccc(OCc6ccccc6)c(F)c5)c4c3)o2)CC1`: the growth inhibition is 2.23 ± 7.9%.

With `Cc1ccc(NC(=O)c2cccc(C(C)(C)C#N)c2)cc1Nc1ccc2ncn(C)c(=O)c2c1`, the growth inhibition amounted to 47.4 ± 11%.

On to `COc1cc(Nc2ncc3c(n2)-c2ccc(Cl)cc2C(c2c(F)cccc2OC)=NC3)ccc1C(=O)O`, for which the growth inhibition was 43 ± 37%. As for `C#Cc1cccc(Nc2ncnc3ccc(OCCCCNCCS(C)(=O)=O)cc23)c1`, the figure is -12 ± 5.6%. Consider `Nc1nccc(C#Cc2cncnc2Nc2ccc(OCc3cccc(F)c3)c(Cl)c2)n1`, for which the growth inhibition was found to be 8.9975 ± 0.0066%. With `Clc1ccc(CNc2nccc(-c3cnn4ncccc34)n2)cc1`, the growth inhibition was -1.66 ± 1.6%. Regarding `CCC(=O)N1CCN(c2ccc(-n3c(=O)ccc4cnc5ccc(-c6cnc7ccccc7c6)cc5c43)cc2C(F)(F)F)CC1` [Torin 1], the growth inhibition was -4.1 ± 10%. As for `Fc1ccc(-c2ncn(C3CCNCC3)c2-c2ccnc(Oc3ccc(Oc4ccccc4)cc3)n2)cc1`, the figure is 12.2 ± 24%; as for `c1ccc(COc2ccc(Nc3ncnc4ccc(-c5ccco5)cc34)cc2)cc1`, -9.94 ± 12%; as for `CC[C@H](CO)Nc1nc(NCc2ccccc2)c2ncn(C(C)C)c2n1` [Roscovitine (Seliciclib, CYC202)], 22.9 ± 22%. Turning to `O=C1NC(=O)C(c2ccc(Cl)cc2)=C1Nc1ccc(Cl)c(C(=O)O)c1`, the growth inhibition was determined as 6.2 ± 5.4%.

Turning to `Cc1ccc(NC(=O)c2ccc(CN3CCN(C)CC3)cc2)cc1Nc1nccc(-c2cccnc2)n1` [Imatinib (Gleevec)], the growth inhibition stood at 16.3 ± 4.7%.

As for `COc1cc(Nc2ncc3c(C)nc(-c4cccc(C(F)(F)F)c4)n3n2)cc(OC)c1OC`, the growth inhibition was -2.03 ± 8.5%. In the case of `Cc1ccc(-n2nc(C(C)(C)C)cc2NC(=O)Nc2ccc(OCCN3CCOCC3)c3ccccc23)cc1` [BIRB 796 (Doramapimod)], the growth inhibition is 10.5 ± 14%. Turning to `COc1cccc(-n2ncc3c(N/N=C/c4ccncc4)ncnc32)c1`, the growth inhibition was -5.6 ± 4.6%. Consider `COc1ccc(CNC(=O)c2ccc(-c3cc(-c4nnc(C)o4)ccc3C)cc2)cc1`, for which the growth inhibition came out at 9.02 ± 3.7%. For `Cc1[nH]c(/C=C2\C(=O)Nc3ccc(S(=O)(=O)N(C)c4cccc(Cl)c4)cc32)c(C)c1C(=O)N1CCN(C)CC1`, the growth inhibition was found to be 51.3 ± 11%. `CC1=C(C(=O)Nc2cc(Cl)c3[nH]ncc3c2)C(c2ccc(C(F)(F)F)cc2)CC(=O)N1` (stereo not drawn): the growth inhibition is -4.67 ± 5.5%.

On to `CN1CCN(c2nc(C3=C(c4c[nH]c5ccccc45)C(=O)NC3=O)c3ccccc3n2)CC1` [Sotrastaurin (AEB071)], for which the growth inhibition was 44.8 ± 28%. As for `C=CC(=O)Nc1cccc(Oc2nc(Nc3ccc(N4CCN(C)CC4)cc3OC)ncc2Cl)c1`, the growth inhibition was -1.74 ± 9.7%.
